Screening data: PubChem, National Center for Advancing Translational Sciences (NCATS)
Rows were chosen to be rich in hits. Some 4.7% of all compounds tested hit in one or more screens of this group.
D1 antagonist: Antagonist of Human D 1 Dopamine Receptor: qHTS; D(1A) dopamine receptor (Homo sapiens), P21728; HEK293 TREx D1 cells, calcium flux, dopamine EC80; active compounds read low; activity change, negative = inhibition, % at 10 µM; actives 3.2% (n = 360,000); in the data active = activity change below about -30%
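Using tetracycline-induced force-coupled D1 Hek293 cells and a calcium dye, signals were followed for 180 s after compound, then for 180 s after EC80 dopamine, to detect inhibitors.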
TRHR PAM: qHTS for Small Molecule Agonists and Allosteric Enhancers of Human TRH Receptor: Primary Screen for Enhancers; Thyrotropin-releasing hormone receptor (Homo sapiens), P34981; TRHR cells, fluo-8 calcium fluorescence, EC20 TRH enhancement; AID 493056, 2011; enhancement, % at 2 µM; actives 0.66% (n = 360,000); in the data active = enhancement above about 30%
Target sequence (P34981 whole entry, looked up): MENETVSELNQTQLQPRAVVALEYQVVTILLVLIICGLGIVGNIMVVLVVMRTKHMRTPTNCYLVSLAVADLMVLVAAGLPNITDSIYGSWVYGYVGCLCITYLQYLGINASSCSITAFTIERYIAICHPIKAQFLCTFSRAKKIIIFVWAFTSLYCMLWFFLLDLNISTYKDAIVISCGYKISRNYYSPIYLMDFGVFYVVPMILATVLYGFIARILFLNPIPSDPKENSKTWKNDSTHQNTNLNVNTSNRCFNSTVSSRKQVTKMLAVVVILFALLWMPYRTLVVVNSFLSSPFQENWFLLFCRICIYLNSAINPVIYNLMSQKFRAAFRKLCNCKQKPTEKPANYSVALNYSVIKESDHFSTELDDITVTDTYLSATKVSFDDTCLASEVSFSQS
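TRHR-expressing cells loaded with fluo-8 calcium dye were read kinetically (ex 480/em 530) during compound addition, then stimulated with an EC20 of TRH (10 nM final). Enhancement of the Gq-mediated intracellular calcium response was scored.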
D1 potentiator: Potentiators of Human D1 Dopamine Receptor: qHTS; D(1A) dopamine receptor (Homo sapiens), P21728; HEK293 TREx D1 cells, calcium flux, dopamine EC20 potentiation; potentiation, % at 10 µM; actives 0.036% (n = 360,000); AID 504651, 2011; in the data active = potentiation above about 30%
D1 agonist: Allosteric Agonists of the Human D1 Dopamine Receptor: qHTS. actives 1% (n = 360,000). D(1A) dopamine receptor (Homo sapiens), P21728. activation, % at 2 µM. HEK293 T-REx D1 cells, calcium flux, agonist mode. AID 504660, 2011
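Inducible HEK293 T-REx D1 cells, force-coupled to calcium signalling, were plated at 4000 cells/well with tetracycline and held overnight at 30 C. After no-wash calcium dye loading, compound-evoked calcium rise over 180 s flagged agonists.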
TRHR agonist: qHTS for Small Molecule Agonists and Allosteric Enhancers of Human TRH Receptor: Primary Screen for Agonists. Thyrotropin-releasing hormone receptor (Homo sapiens), P34981. TRHR cells, calcium flux fluo-8, FDSS agonist mode. activation, % at 2 µM. actives 0.18% (n = 360,000). AID 493084, 2011
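TRHR-expressing cells loaded with fluo-8 calcium dye; 23 nL library compound pin-transferred, kinetic FDSS fluorescence (Ex 480/Em 530) recorded about 180 s for agonist-induced calcium release, before a 10 nM TRH EC20 addition for potentiator mode.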
Each line names hits and unclear results; the compound was inactive in the other large screens; ! = not active in a repeat. Rule as the data show it, unless noted: active = activation above about 30%; inactive = the rest.

Cn1c(=O)c2nc(SCC(=O)Nc3ccc(OC(F)(F)F)cc3)n(C)c2n(C)c1=O	none (no result: D1 antagonist)
CC(=O)Nc1ccc(Nc2nc(Cl)nc(Nc3ccc(NC(C)=O)cc3)n2)cc1	D1 antagonist -36
COC(=O)Nc1ccc2c(c1)Nc1ccccc1CC2	none
COc1cccc2cc(-c3nc(-c4ccc(Cl)cc4)cs3)c(=O)oc12	none
O=C(Cc1c[nH]c2ccccc12)Nc1cccc(S(=O)(=O)N2CCCCC2)c1	D1 antagonist -30.3
CCn1ccc2c(OCC(=O)NCc3ccccc3)cccc2c1=O	none (no result: D1 antagonist)
Clc1cccc(Cl)c1CSc1nnc(-c2sccc2-n2cccc2)o1	D1 agonist 50
CCN(CC)S(=O)(=O)c1ccc2c(c1)N(CC(=O)Nc1c(C)cc(C)cc1C)C(=O)CS2	none
Fc1cccc(CSc2ccc(-c3ccc4c(c3)OCO4)nn2)c1	none
N#Cc1ccc(Cl)cc1NC(=O)COC(=O)[C@H](CCC(N)=O)NC(=O)c1ccc(F)cc1	D1 antagonist -32
Cc1cccc(CNC(=O)Cc2csc3ccccc23)c1	none
Nc1cc(=O)[nH]c2nnc(SCC(=O)Nc3cccc4ccccc34)n12	D1 antagonist -45
CCC(=O)N1CCc2cc(CNS(=O)(=O)c3cc(Cl)ccc3OC)ccc21	none
CCC(=O)N1CCc2cc(Br)cc(S(=O)(=O)CCC(=O)NCc3cccc(OC)c3)c21	none
COc1ccccc1-c1noc2ncnc(Nc3cccc(C)c3C)c12	D1 antagonist -32.0
CCSC1=C(C#N)C(c2ccc(OC)c(OC)c2)CC(=O)N1 (stereo not drawn)	none
Cc1ccc(S(=O)(=O)Nc2nc3ccc(S(C)(=O)=O)cc3s2)cc1	none
COc1ccc2sc(N(CCCN(C)C)C(=O)c3ccc(S(=O)(=O)N(C)Cc4ccccc4)cc3)nc2c1	none
Cc1ccccc1CNC(=O)Nc1ccc(Cl)cc1	D1 antagonist -46.2
Cc1c2cnn(CC(=O)NCc3ccc(F)cc3)c(=O)c2c(C)n1Cc1ccccc1Cl	none
CN(CCC1CCOCC1)C(=O)C1CCC(=O)N(CCc2cccc(F)c2)C1 (stereo not drawn)	none
O=C(c1cc(F)ccc1F)C1CCCN(C(=O)CSc2ccccn2)C1 (stereo not drawn)	D1 antagonist -40
Cc1c(C#N)c(N)nc2c3c(sc12)NC(=O)CC3c1ccc(F)cc1 (stereo not drawn)	D1 antagonist -31.0
COc1cc(Br)c(C(=O)c2nccc3cc(OC)c(OC)cc23)cc1OC	D1 antagonist -31.3
COc1ccc(OCCOc2ccc(/C=C3\C(=N)N4N=C(C)SC4=NC3=O)cc2)cc1	none
COc1ccccc1NC(=S)NNC(=O)c1nn(C)c(C)c1Cl	D1 antagonist -49
O=C(NNC1=NS(=O)(=O)c2ccccc21)c1ccc(Cl)cc1	none
O=S(=O)(NCc1ccc(Cl)cc1)c1cccc2cccnc12	none
COc1cccc(NC(=S)NNC(=O)Cn2nc([N+](=O)[O-])cc2C)c1	TRHR PAM 41
CCOC(=O)C1CCCN(C(=O)C2CCN(S(=O)(=O)c3cnc[nH]3)CC2)C1 (stereo not drawn)	D1 antagonist -41
COCCCn1c(SCC(=O)NCc2ccccc2)nc2c(sc3ccccc32)c1=O	D1 antagonist -39
CCC(Sc1nc2ccncc2[nH]1)C(=O)Nc1cc(Cl)ccc1C (stereo not drawn)	D1 antagonist -44.2!
Cc1cnc(C(=O)OCC(=O)c2ccc(C3CCCCC3)cc2)cn1	D1 antagonist -31
Cc1cc(N/N=C/c2ccc(O)c(C)c2O)nc(-c2ccccc2O)n1	D1 antagonist -32
Cc1ccc(N=Cc2c(O)c3ccccc3n(C)c2=O)cc1	none
O=c1c2ccccc2oc2nc(-c3ccco3)n(-c3ccccc3)c(=O)c12	none
CCC(=O)N1CCc2cc(S(=O)(=O)NCCC(=O)Nc3ccc(OC)c(Cl)c3)ccc21	none
CN1C(=O)C(N=Nc2ccccc2C(=O)O)N(C)C1=S (stereo not drawn)	D1 agonist 46
CCCCCCc1cc2cc(C(=O)OCC)c(=O)oc2cc1O	none
O=C(CCC(=O)N1CCOc2ccc(Cl)cc21)NCCCN1CCC(Cc2ccccc2)CC1	D1 antagonist -41
Cc1ccc(S(=O)(=O)Nc2cccnc2)cc1	none
CCOC(=O)c1ccc(NC(=O)CCc2c(C)nc3nc[nH]n3c2=O)cc1	none
Cc1ccc(CNCCCSc2nc(C)cc(C)n2)cc1	none
O=C(NC1CC(=O)N(c2cccc(F)c2)C1)c1ccc2c(c1)OCO2 (stereo not drawn)	none (no result: D1 antagonist)
CCc1ccc(CNC(=O)CN2CCSc3ccccc32)cc1	none
CCOc1ccc(-c2cc(C(=O)NCCc3ccc(C)cc3)c3ccccc3n2)cc1	none
CCOC(=O)N1CCC(Nc2c(N3CCN(c4cc(Cl)ccc4C)CC3)c(=O)c2=O)CC1	D1 antagonist -30.4 (no result: D1 potentiator)
CCCOc1ccc(Br)cc1/C=N/O	D1 agonist 42.6
COc1ccc(-n2nc(C(=O)Nc3ccc(Cl)cn3)c3c4ccccc4n(C)c3c2=O)cc1	none
O=[N+]([O-])c1cccc(-c2ccc(C(=S)N3CCOCC3)o2)c1	D1 antagonist -35
CCN(CC)CCNC(=O)c1ccc2c(=O)n3nc(Nc4cccc(Cl)c4C)sc3nc2c1	D1 antagonist -55.9
O=C(Cc1ccccc1Cl)Nc1cccc(S(=O)(=O)N2CCCCCC2)c1	none
Cc1ccc(C(=O)NC(C)CCc2ccccc2)cc1[N+](=O)[O-] (stereo not drawn)	D1 antagonist -62.2
O=C(c1ccccc1Cl)N1CCc2ccccc2C1	none
CCC1CCCCN1C(=O)CCn1ccnc1 (stereo not drawn)	TRHR PAM 32
CCOc1ccccc1N1CCN(C(=O)Nc2ccc(F)c(Cl)c2)CC1	none
COC(=O)c1[nH]c2cccc(OC)c2c1NC(=O)CCN1CCN(c2ccccc2OC)CC1	D1 antagonist -39
COc1ccc2oc(C(=O)NCc3ccccc3CN3CCCC3)c(C)c2c1	D1 antagonist -57.0 (no result: D1 potentiator)
CC(=O)Nc1ccc(S(=O)(=O)Nc2cccn(Cc3ccc(C)cc3)c2=O)cc1	TRHR PAM 33
